This is part of a sample that, as a whole, favours compounds with a hit. Of some 83,000 tested, about 20% had one in any assay.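 The test compound was applied at a single concentration to cells in 96-well plates for 48 hours, and percent growth was recorded.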 A number with no mark means an inactive call. Activity calls are given as the source filed them. The calls were made as follows: active = growth percent below 10; inactive = the rest.
Key:
Experiment in all cases: NCI-60 one-dose screen, 48 h (100 = growth as untreated, 0 = no growth, -100 = all killed)
[1] = system: DU-145 prostate; conditions: 10 µM unless noted
[2] = system: K-562 leukemia; conditions: 10 µM unless noted
[3] = system: MALME-3M melanoma; conditions: 10 µM unless noted
[4] = system: RXF 393 renal; conditions: 10 µM unless noted
[5] = system: SF-295 CNS; conditions: 10 µM unless noted
[6] = system: SNB-19 CNS; conditions: 10 µM unless noted
[7] = system: SK-MEL-5 melanoma; conditions: 10 µM unless noted
[8] = system: LOX IMVI melanoma; conditions: 10 µM unless noted
[9] = system: SK-MEL-2 melanoma; conditions: 10 µM unless noted
[10] = system: HL-60(TB) leukemia; conditions: 10 µM unless noted
[11] = system: CCRF-CEM leukemia; conditions: 10 µM unless noted
[12] = system: MOLT-4 leukemia; conditions: 10 µM
[13] = system: IGROV1 ovarian; conditions: 10 µM
[14] = system: OVCAR-3 ovarian; conditions: 10 µM unless noted
[15] = system: NCI/ADR-RES ovarian; conditions: 10 µM unless noted
[16] = system: T-47D breast; conditions: 10 µM unless noted
[17] = system: HCC-2998 colon; conditions: 10 µM unless noted
[18] = system: UACC-257 melanoma; conditions: 10 µM unless noted
[19] = system: ACHN renal; conditions: 10 µM unless noted
[20] = system: OVCAR-8 ovarian; conditions: 10 µM unless noted

Row | Compound | growth [1] | growth [2] | growth [3] | growth [4] | growth [5] | growth [6] | growth [7] | growth [8] | growth [9] | growth [10] | growth [11] | growth [12] | growth [13] | growth [14] | growth [15] | growth [16] | growth [17] | growth [18] | growth [19] | growth [20]
1 | CC(=O)[O][Hg][c]1ccccc1 | -97.9% (active) | -21% (active) | -88% (active) | -92% (active) | 13.6% | -26.6% (active) | -87.6% (active) | -88.2% (active) | -52.9% (active) | -27.5% (active) | 0.0979% (active) | -10.9% (active) | -55.1% (active) | -93.3% (active) | -39.1% (active) | -42.1% (active) | -96.5% (active) |  |  | 
2 | O=C(C(=O)N1CCCC1)c1cn(CCCCCn2cc(C(=O)C(=O)N3CCCC3)c3ccccc32)c2ccccc12 | 100% | 68.8% | 109% | 108% | 93.9% | 93.5% | 75.9% |  | 114% | 109% | -26.6% (active) |  | 98.8% | 88.4% | 84.4% | 91.3% | 103% | 102% | 87.8% | 90.8%
3 | CC(C)(NC(=O)c1nn(CCCCCF)c2ccccc12)c1ccccc1 | 102% | 89.8% | 108% | 112% | 101% |  | 90.3% | 96.3% | 87% | 88.3% | 82.5% | 71.9% | 101% | 105% | 92.8% | 75.4% | 105% | 77% |  | 83.5%
4 | C/C(=C\C(=O)O[C@H]1[C@@H]2[C@H](C)CC[C@H]2[C@]2(C)O[C@@]1(C1CCCCC1)C[C@H]2OC(=O)CO)c1ccccc1 | 66.1% | 23.2% | 64.4% | -10.1% (active) | 50.5% | 64.4% | 71.7% |  | 55.8% | -27.8% (active) | 7.86% (active) |  | 71.1% | 44.4% | 7.73% (active) |  | 25.9% | 44.2% | -16.5% (active) | 19%
5 | N#C[Se]CCCNS(=O)(=O)C1CC2C=CC1C2 (stereo unspecified) | -68% (active) | 5.87% (active) | -55.5% (active) | -90% (active) | -80.7% (active) |  | -70.8% (active) | -76.8% (active) | -24.4% (active) | -41.1% (active) | 17.4% | 5.9% (active) | -52.5% (active) | -63.6% (active) | -3.8% (active) | 30.6% | 4.61% (active) | -55.3% (active) | -67% (active) | -27.1% (active)
6 | CC(=O)Oc1ccc(Cl)cc1 |  | 94.5% | 96.7% | 105% | 112% | 91.2% | 104% | 90.5% | 106% | 98.4% | 104% | 90.3% | 114% | 63.7% | 99.1% | 94.2% | 96.1% | 95.1% | 97.5% | 101%
7 | O=C1C=CC(=O)C2C1C1(Cl)C(Cl)=C(Cl)C2(Cl)C1(Cl)Cl (stereo unspecified) | 70.1% | 29.2% | 49.2% | 23.9% | 39.5% |  | 47.5% | 50.5% | 37% | 9.38% (active) | 60.4% | 59.5% | 56.4% | 44.3% | 47.3% | 28% |  | 57.5% | 50.8% | 74.3%
8 | O=C(CCl)NCNC(=O)CCl | 103% | 98.9% | 114% | 107% | 56.5% | 108% | 92.7% |  | 90.4% | 102% |  | 90.4% | 74.4% | 105% | 103% | 92.6% | 111% | 76.5% | 94.5% | 
9 | CO[C@@H]([CH2][Hg][S]C#N)[C@@H]([CH2][Hg][S]C#N)OC | 99.2% | 46.5% | 104% | 57.8% | 113% | 100% | 107% |  | 106% | 62.9% | 42.5% | 101% | 63.9% | -100% (active) | 93.7% | 116% | 90.3% | 86.8% |  | 107%
